Laboratory results taken from PubChem BioAssay AID1159580 (chemical genetic matrix, 2015).
Hit rate of the full screen: of about 5,500 compounds, about 2,000 (36%) were called active. Roughly 18% stayed inconclusive and do not appear here. Cut-off read from the data, not from the text of the source: active = normalized growth mostly below about 0.91 (no sharp cut-off); inconclusive = no clear call, values can overlap the other calls; inactive = mostly above about 0.92. The list shows a part of the results.

Assay: chemical genetic growth profiling, strain panel (AID 1159580);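 note: tested at 20 µM; growth read once vehicle control cultures reached saturation at 30 °C; 1 = growth at the plate median or of vehicle wells; lower values mean less growth of the strain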
Conditions: S. cerevisiae deletion strains, growth OD

Measured: normalized growth

Cc1ccc(-c2nc3ccc(C)cn3c2CC(=O)N(C)C)cc1
inactive: locus YAL021C, strain ccr4, stronger effect = lower value 1.06 | locus YAL026C, strain drs2, stronger effect = lower value 1.01 | locus YAL030W, strain snc1, stronger effect = lower value 1.02 | locus YBL061C, strain skt5, stronger effect = lower value 0.998 | locus YBR009C, strain hhf1, stronger effect = lower value 1.02 | locus YBR023C, strain chs3, stronger effect = lower value 0.989 | locus YBR171W, strain sec66, stronger effect = lower value 1.04 | locus YBR231C, strain swc5, stronger effect = lower value 0.966 | locus YBR279W, strain paf1, stronger effect = lower value 0.993 | locus YCL011C, strain gbp2, stronger effect = lower value 1.01 | locus YCL016C, strain dcc1, stronger effect = lower value 0.987 | locus YCL061C, strain MRC1, stronger effect = lower value 1.02 | locus YCL069W, strain vba3, stronger effect = lower value 1.02 | locus YCR088W, strain abp1, stronger effect = lower value 1.03 | locus YDL005C, strain med2, stronger effect = lower value 1.01 | locus YDL040C, strain nat1, stronger effect = lower value 1 | locus YDR001C, strain nth1, stronger effect = lower value 1.02 | locus YDR069C, strain doa4, stronger effect = lower value 1.01 | locus YDR137W, strain rgp1, stronger effect = lower value 1.05 | locus YDR159W, strain sac3, stronger effect = lower value 0.96 | locus YDR195W, strain ref2 1 | locus YDR297W, strain sur2, stronger effect = lower value 1 | locus YDR334W, strain swr1, stronger effect = lower value 1.02 | locus YDR335W, strain msn5, stronger effect = lower value 0.991 | locus YDR392W, strain spt3, stronger effect = lower value 0.939 | locus YEL003W, strain gim4, stronger effect = lower value 1.01 | locus YEL037C, strain rad23, stronger effect = lower value 1.01 | locus YEL061C, strain CIN8 (second series), stronger effect = lower value 1.01 | locus YER015W, strain faa2, stronger effect = lower value 1.02 | locus YER016W, strain bim1, stronger effect = lower value 1.01 | locus YER111C, strain swi4, stronger effect = lower value 1.03 | locus YER155C, strain BEM2 (second series), stronger effect = lower value 0.998 | locus YFR010W, strain ubp6, stronger effect = lower value 1.02 | locus YGL167C, strain pmr1, stronger effect = lower value 0.996 | locus YGL173C, strain kem1, stronger effect = lower value 1.01 | locus YGL227W, strain vid30, stronger effect = lower value 1.01 | locus YGL240W, strain doc1, stronger effect = lower value 1.09 | locus YGL253W, strain hxk2, stronger effect = lower value 0.999 | locus YHR013C, strain ard1, stronger effect = lower value 1.06 | locus YHR027C, strain rpn1, stronger effect = lower value 0.981 | locus YHR142W, strain chs7, stronger effect = lower value 1.03 | locus YJL092W, strain hpr5, stronger effect = lower value 1.02 | locus YJL095W, strain BCK1 (second series), stronger effect = lower value 1.01 | locus YJL115W, strain asf1, stronger effect = lower value 1.02 | locus YJL129C, strain trk1, stronger effect = lower value 1 | locus YJL154C, strain vps35, stronger effect = lower value 1.02 | locus YJL164C, strain tpk1, stronger effect = lower value 1.01 | locus YJL166W, strain qcr8, stronger effect = lower value 1.03 | locus YJL187C, strain SWE1, stronger effect = lower value 1.01 | locus YKL160W, strain elf1, stronger effect = lower value 0.997 | locus YKR026C, strain gcn3, stronger effect = lower value 1.02 | locus YKR091W, strain srl3, stronger effect = lower value 1.03 | locus YLL001W, strain dnm1, stronger effect = lower value 0.988 | locus YLL026W, stronger effect = lower value 0.999 | locus YLL041C, strain sdh2, stronger effect = lower value 1.01 | locus YLR027C, strain aat2, stronger effect = lower value 1.02 | locus YLR221C, strain rsa3, stronger effect = lower value 0.974 | locus YLR258W, strain gsy2, stronger effect = lower value 1.03 | locus YLR262C, strain YPT6 (second series), stronger effect = lower value 1.01 | locus YLR320W, strain mms22, stronger effect = lower value 0.991 | locus YLR342W, strain FKS1, stronger effect = lower value 0.987 | locus YLR357W, strain rsc2, stronger effect = lower value 1.01 | locus YLR370C, strain arc18, stronger effect = lower value 0.978 | locus YLR384C, strain iki3, stronger effect = lower value 0.975 | locus YML120C, strain ndi1, stronger effect = lower value 0.984 | locus YMR058W, strain fet3, stronger effect = lower value 1.02 | locus YMR125W, strain sto1, stronger effect = lower value 1.03 | locus YMR129W, stronger effect = lower value 0.978 | locus YMR205C, strain PFK2, stronger effect = lower value 1 | locus YMR231W, strain pep5, stronger effect = lower value 1.02 | locus YNL071W, strain lat1, stronger effect = lower value 1.03 | locus YNL209W, strain ssb2, stronger effect = lower value 0.995 | locus YNL248C, strain rpa49, stronger effect = lower value 1.02 | locus YNL322C, strain KRE1 (second series), stronger effect = lower value 1.03 | locus YNR049C, strain mso1, stronger effect = lower value 0.986 | locus YOR001W, strain rrp6, stronger effect = lower value 0.951 | locus YOR070C, strain gyp1, stronger effect = lower value 0.988 | locus YOR080W, strain dia2, stronger effect = lower value 0.998 | locus YOR083W, strain WHI5, stronger effect = lower value 0.969 | locus YOR106W, strain vam3, stronger effect = lower value 1.08 | locus YOR265W, strain rbl2, stronger effect = lower value 0.969 | locus YOR270C, strain vph1, stronger effect = lower value 1.07 | locus YOR290C, strain snf2, stronger effect = lower value 1.03 | locus YPL051W, strain arl3, stronger effect = lower value 1.02 | locus YPL078C, strain atp4, stronger effect = lower value 1.03 | locus YPL106C, strain sse1, stronger effect = lower value 1.12 | locus YPL240C, strain hsp82, stronger effect = lower value 0.982
